# Data reported in PubChem BioAssay (Tox21).
# Results filed as inconclusive are left out. Entries that show only a call come without a potency. Calls of active or inactive are those of the source. Unless noted, calls come from the whole dose curve; as a rule, active = well fitted curve in the direction sought with a large enough effect in the repeat runs; inconclusive = weak or mixed curves; inactive = no such curve, though single readings can be large; an effect the other way counts as inactive or inconclusive.
# Legend:
# [1] = qHTS assay for small molecule agonists of the p53 signaling pathway - cell viability (AID 651633; calls by dose curve; note: nearly all actives have a fitted effect of over 30% in size; note: potency is the fitted concentration of half-maximal effect)
# Method in brief: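 p53RE-bla cells were treated with compound for 16 hours at 37 C. Cytotoxicity was then measured as CellTiter-Glo luminescence after 30 min at room temperature.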
# [2] = qHTS assay for small molecule disruptors of the mitochondrial membrane potential - cell viability (AID 720634; calls by dose curve; note: nearly all actives have a fitted effect of over 20% in size; note: potency is the fitted concentration of half-maximal effect)
# Method in brief: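 Same-well counter-screen: following the MMP dye addition, CellTiter-Glo was added to 1 hr compound-treated HepG2 cells and luminescence read after 30 min at room temperature.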
# [3] = qHTS assay to test for compound auto fluorescence at 590 nm (red) in HepG2 cells (AID 720674)
# Method in brief: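 Seeding: 2,000 HepG2 cells/well, MEM/10% FBS, overnight 37 C. Dosing: compound vs DMSO. Incubation: 1 hr, 37 C, 5% CO2. Read: fluorescence 540 ex/590 em, Rose Bengal sodium as red reference.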
# [4] = qHTS assay to test for compound auto fluorescence at 535 nm (green) in HepG2 cells (AID 720675)
# [5] = qHTS assay to test for compound auto fluorescence at 460 nm (blue) in HEK293 cells (AID 720678)
# Method in brief: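 Measured: blue fluorescence (Ex 405/Em 460 nm) of compound-treated HEK293 cells, incubated overnight at 37C with 5% CO2 and scaled to triamterene equivalents.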
# [6] = qHTS assay to test for compound auto fluorescence at 590 nm (red) in HEK293 cells (AID 720679)
# Method in brief: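 Using HEK293 cells at 2,000 per well, the screen added 23 nL of each compound after cell attachment and incubated overnight (37C, 5% CO2). The plate reader then captured red-label fluorescence, Ex/Em 540/590nm.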
# [7] = qHTS assay to test for compound auto fluorescence at 460 nm (blue) in HEK293 cell free culture (AID 720681)
# Method in brief: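 Compounds were added to cell-free DMEM with 10% FBS and fluorescence read directly. The blue channel used 405 nm excitation and 460 nm emission, with triamterene as the reference fluorophore.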
# [8] = qHTS assay to test for compound auto fluorescence at 535 nm (green) in HEK293 cell free culture (AID 720682)
# Method in brief: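 DMEM + 10% FBS, cell-free; cpd or DMSO pinned in; Ex485/Em535 read; output as fluorescein-equivalent signal.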
# [9] = qHTS assay to test for compound auto fluorescence at 590 nm (red) in HEK293 cell free culture (AID 720683)
# Method in brief: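 Cell-free wells of DMEM with 10% FBS received compound, and intrinsic fluorescence was read at excitation/emission 540/590 nm. Values expressed as equivalence to Rose Bengal sodium.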
# [10] = qHTS assay to test for compound auto fluorescence at 590 nm (red) in HepG2 cell free culture (AID 720684)
# Method in brief: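 Auto fluorescence equivalency versus Rose Bengal sodium, red channel Ex/Em 540/590 nm; compounds in cell-free MEM/10% FBS; DMSO vehicle control.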
# [11] = qHTS assay to test for compound auto fluorescence at 535 nm (green) in HepG2 cell free culture (AID 720686)
# [12] = qHTS assay to test for compound auto fluorescence at 460 nm (blue) in HepG2 cells (AID 720687)
# Method in brief: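 HepG2 cells in MEM with 10% FBS, attached overnight at 37 C, were exposed to compound or DMSO for 1 hr at 37 C, 5% CO2. Blue fluorescence was read at 405/460 nm, with triamterene as reference fluorophore.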
# [13] = qHTS assay to identify small molecule antagonists of the glucocorticoid receptor (GR) signaling pathway - cell viability counter screen (AID 720693); note: nearly all actives have a fitted effect of over 55% in size; note: potency is the fitted concentration of half-maximal effect
# [14] = qHTS assay to identify small molecule antagonists of the androgen receptor (AR) signaling pathway using the MDA cell line - cell viability counter screen (AID 743041; note: nearly all actives have a fitted effect of over 45% in size; note: potency is the fitted concentration of half-maximal effect)
# Method in brief: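 Compound exposure lasted 16 h at 37C in MDA-kb2 AR-luc cells stimulated with R1881. Protease-based CellTiter-Fluor reagent was applied for the final 30 min and fluorescence measured.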
# Aromatase (Homo sapiens) = Aromatase (Homo sapiens) (UniProt P11511); assay: qHTS assay to identify aromatase inhibitors (AID 743083); note: nearly all actives have a fitted effect of over 55% in size; note: potency is the fitted concentration of half-maximal effect
# Sequence of Aromatase (Homo sapiens) (P11511 whole entry, looked up): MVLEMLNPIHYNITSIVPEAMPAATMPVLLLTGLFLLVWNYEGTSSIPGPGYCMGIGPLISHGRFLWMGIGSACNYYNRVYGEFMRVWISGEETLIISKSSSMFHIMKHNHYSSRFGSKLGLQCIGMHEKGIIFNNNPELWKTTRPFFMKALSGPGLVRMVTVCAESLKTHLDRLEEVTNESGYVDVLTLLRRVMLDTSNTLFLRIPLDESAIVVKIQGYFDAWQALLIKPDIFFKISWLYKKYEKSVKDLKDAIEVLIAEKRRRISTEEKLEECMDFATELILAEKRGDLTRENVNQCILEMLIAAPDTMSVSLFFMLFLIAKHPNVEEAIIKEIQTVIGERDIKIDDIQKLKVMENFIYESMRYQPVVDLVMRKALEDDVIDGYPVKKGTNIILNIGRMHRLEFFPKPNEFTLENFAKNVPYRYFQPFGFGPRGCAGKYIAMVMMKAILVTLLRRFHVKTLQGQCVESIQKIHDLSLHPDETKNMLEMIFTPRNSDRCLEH
# [15] = qHTS assay to identify aromatase inhibitors - cell viability counter screen (AID 743084);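 note: cells stimulated with testosterone during compound exposure; nearly all actives have a fitted effect of over 55% in size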; note: potency is the fitted concentration of half-maximal effect
# [16] = target: Aryl hydrocarbon receptor (Homo sapiens) (UniProt P35869); assay: qHTS assay to identify small molecule that activate the aryl hydrocarbon receptor (AhR) signaling pathway (AID 743085); note: nearly all actives have a fitted effect of over 15% in size; note: potency is the fitted concentration of half-maximal effect
# Sequence of Aryl hydrocarbon receptor (Homo sapiens) (P35869 whole entry, looked up): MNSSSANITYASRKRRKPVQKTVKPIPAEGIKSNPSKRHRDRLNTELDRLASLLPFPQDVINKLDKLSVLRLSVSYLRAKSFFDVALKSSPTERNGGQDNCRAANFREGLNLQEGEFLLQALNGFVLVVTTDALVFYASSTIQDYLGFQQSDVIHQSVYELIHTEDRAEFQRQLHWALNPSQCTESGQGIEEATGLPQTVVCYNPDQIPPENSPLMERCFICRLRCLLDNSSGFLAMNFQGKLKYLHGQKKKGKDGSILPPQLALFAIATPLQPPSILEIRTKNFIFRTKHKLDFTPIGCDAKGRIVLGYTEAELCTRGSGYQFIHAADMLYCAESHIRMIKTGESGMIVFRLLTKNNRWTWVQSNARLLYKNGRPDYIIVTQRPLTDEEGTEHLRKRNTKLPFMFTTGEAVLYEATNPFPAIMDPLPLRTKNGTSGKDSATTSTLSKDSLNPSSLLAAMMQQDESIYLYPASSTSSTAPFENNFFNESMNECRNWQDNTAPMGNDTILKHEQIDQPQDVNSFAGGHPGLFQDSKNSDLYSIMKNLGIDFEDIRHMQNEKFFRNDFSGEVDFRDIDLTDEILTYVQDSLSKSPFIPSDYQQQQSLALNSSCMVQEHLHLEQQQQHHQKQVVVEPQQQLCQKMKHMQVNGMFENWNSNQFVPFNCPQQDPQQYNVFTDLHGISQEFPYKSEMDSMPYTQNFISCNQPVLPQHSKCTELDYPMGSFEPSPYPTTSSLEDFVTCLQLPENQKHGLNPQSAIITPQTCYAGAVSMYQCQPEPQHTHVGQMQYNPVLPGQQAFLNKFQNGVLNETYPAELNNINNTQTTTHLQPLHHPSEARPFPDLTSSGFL
# Method in brief: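 A multiplexed format paired cell viability (CellTiter-Fluor fluorescence) with AhR-dependent luciferase output (ONE-Glo luminescence) in the same wells of HepG2 DRE-luc cells after 24 h compound exposure at 37C.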
# [17] = qHTS assay to identify small molecule that activate the aryl hydrocarbon receptor (AhR) signaling pathway - cell viability counter screen (AID 743086); note: nearly all actives have a fitted effect of over 45% in size; note: potency is the fitted concentration of half-maximal effect
# Method in brief: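 HepG2-AhR-luc (HG2L7.5c1) cells, 4000/well, treated 24 h at 37 C with compound; viability measured as CellTiter-Fluor fluorescence after 30 min in the same wells as the luciferase read.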
# [18] = qHTS assay to identify small molecule phospholipidosis (PLD) inducers (AID 1259344; active = well fitted curve in the direction sought with a large enough effect; an effect the other way counts as inactive or inconclusive)
# Method in brief: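 Image-based: LipidTOX Red pit count/intensity per well and per cell; HepG2, 24 h compound at 37 C, PFA fixation, Hoechst counterstain.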
# [19] = qHTS assay to identify small molecule antagonists of the estrogen receptor alpha (ER-alpha) signaling pathway using the BG1 cell line - cell viability counter screen (AID 743081);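 note: compound given together with 17beta-estradiol as the ER stimulus; nearly all actives have a fitted effect of over 45% in size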; note: potency is the fitted concentration of half-maximal effect
SMILES,Potency [1],Potency [2],outcome [3],Potency [4],Potency [5],outcome [6],Potency [7],Potency [8],outcome [9],outcome [10],Potency [11],Potency [12],Potency [13],Potency [14],Potency (Aromatase (Homo sapiens)),Potency [15],Potency [16],Potency [17],Potency [18],Potency [19]
C[C@H]1CC[C@]2(NC1)O[C@H]1C[C@H]3[C@@H]4CC[C@H]5C[C@@H](O[C@@H]6O[C@H](CO)[C@H](O[C@@H]7O[C@H](CO)[C@@H](O)[C@H](O[C@@H]8OC[C@@H](O)[C@H](O)[C@H]8O)[C@H]7O[C@@H]7O[C@H](CO)[C@@H](O)[C@H](O)[C@H]7O)[C@H](O)[C@H]6O)CC[C@]5(C)[C@H]4CC[C@]3(C)[C@H]1[C@@H]2C,2.11 µM (active),3.35 µM (active),inactive,inactive,inactive,inactive,inactive,inactive,inactive,inactive,inactive,inactive,2.39 µM (active),6.68 µM (active),3.35 µM (active),5.96 µM (active),inactive,5.96 µM (active),inactive,
CCC(C)(S(=O)(=O)CC)S(=O)(=O)CC,inactive,,inactive,inactive,inactive,inactive,inactive,inactive,inactive,inactive,inactive,inactive,inactive,inactive,inactive,inactive,inactive,inactive,inactive,
CN(C)CCCCCCN(C)C,inactive,inactive,inactive,inactive,inactive,inactive,inactive,inactive,inactive,inactive,inactive,inactive,inactive,inactive,inactive,inactive,inactive,inactive,,inactive
CC(=O)Oc1ccc2c3c1O[C@H]1[C@@H](OC(C)=O)C=C[C@H]4[C@@H](C2)N(C)CC[C@@]341,inactive,inactive,inactive,inactive,inactive,inactive,inactive,inactive,inactive,inactive,inactive,inactive,inactive,inactive,inactive,inactive,inactive,inactive,inactive,inactive
O=C(CCl)c1ccc(Oc2ccc(C(=O)CCl)cc2)cc1,inactive,inactive,inactive,inactive,inactive,inactive,inactive,inactive,inactive,inactive,inactive,inactive,inactive,inactive,inactive,inactive,inactive,inactive,inactive,inactive
O=[N+]([O-])c1cc(I)c(O)c(I)c1,3.76 µM (active),,inactive,inactive,inactive,inactive,inactive,inactive,inactive,inactive,inactive,inactive,,inactive,inactive,inactive,inactive,inactive,inactive,10.6 µM (active)
CCNC(C)Cc1cccc(C(F)(F)F)c1 (stereo not drawn),inactive,inactive,inactive,inactive,inactive,inactive,inactive,inactive,inactive,inactive,inactive,inactive,inactive,inactive,inactive,inactive,inactive,inactive,inactive,inactive
COC1=CC=C2[C@H]3Cc4ccc(OC)c5c4[C@@]2(CCN3C)[C@H]1O5,inactive,inactive,inactive,inactive,inactive,inactive,inactive,inactive,inactive,inactive,inactive,inactive,inactive,inactive,inactive,inactive,inactive,inactive,inactive,inactive
NCC(O)c1cccc(O)c1 (stereo not drawn),inactive,inactive,inactive,inactive,inactive,inactive,inactive,inactive,inactive,inactive,inactive,inactive,inactive,inactive,inactive,inactive,inactive,inactive,inactive,inactive
CC(Cc1ccccc1)NC=O (stereo not drawn),inactive,inactive,inactive,inactive,inactive,inactive,inactive,inactive,inactive,inactive,inactive,inactive,inactive,inactive,inactive,inactive,inactive,inactive,inactive,inactive
CCC(=O)O[C@@](Cc1ccccc1)(c1ccccc1)[C@@H](C)CN(C)C,inactive,inactive,inactive,inactive,inactive,inactive,inactive,inactive,inactive,inactive,inactive,inactive,inactive,inactive,,,,inactive,inactive,
CNC(C)C(O)c1ccc(O)cc1 (stereo not drawn),inactive,inactive,inactive,inactive,inactive,inactive,inactive,inactive,inactive,inactive,inactive,inactive,inactive,inactive,inactive,inactive,inactive,inactive,inactive,inactive
CC(=O)O[C@H]1C[C@H](O[C@H]2[C@@H](O)C[C@H](O[C@H]3[C@@H](O)C[C@H](OC4CC[C@@]5(C)[C@H](CC[C@@H]6[C@@H]5CC[C@]5(C)[C@@H](C7=CC(=O)OC7)CC[C@]65O)C4)O[C@@H]3C)O[C@@H]2C)O[C@H](C)[C@H]1O[C@@H]1O[C@H](CO)[C@@H](O)[C@H](O)[C@H]1O (stereo partly drawn),0.0473 µM (active),inactive,inactive,inactive,inactive,inactive,inactive,inactive,inactive,inactive,inactive,inactive,0.756 µM (active),,inactive,inactive,inactive,inactive,inactive,inactive
O=S(=O)(O)c1cc(O)ccc1O,inactive,inactive,inactive,inactive,inactive,inactive,inactive,inactive,inactive,inactive,inactive,inactive,inactive,inactive,,,,inactive,inactive,inactive
Cc1ccccc1-n1c(CF)nc2ccc(N)cc2c1=O,inactive,inactive,inactive,inactive,inactive,inactive,inactive,inactive,inactive,inactive,inactive,inactive,inactive,inactive,inactive,inactive,29.8 µM (active),inactive,inactive,inactive
CC(C)(O)[C@@H]1[C@H]2OC(=O)[C@@H]1[C@]1(O)C[C@H]3O[C@]34C(=O)O[C@H]2[C@]14C,inactive,inactive,inactive,inactive,inactive,inactive,inactive,inactive,inactive,inactive,inactive,inactive,inactive,inactive,,,,inactive,inactive,inactive
CCC1(CC)C(=O)NC(=O)N(C)C1=O,inactive,inactive,inactive,inactive,inactive,inactive,inactive,inactive,inactive,inactive,inactive,inactive,inactive,,inactive,inactive,inactive,inactive,inactive,inactive
C[C@@H](CO)NC(=O)[C@@H]1C=C2c3cccc4[nH]cc(c34)C[C@H]2N(C)C1,inactive,inactive,inactive,inactive,inactive,inactive,inactive,inactive,inactive,inactive,inactive,inactive,inactive,inactive,inactive,inactive,inactive,,inactive,inactive
CC1(C)S[C@@H]2[C@H](N)C(=O)N2[C@H]1C(=O)O,inactive,inactive,inactive,inactive,inactive,inactive,inactive,inactive,inactive,inactive,inactive,inactive,inactive,inactive,inactive,inactive,inactive,inactive,inactive,inactive
CC(=O)O[C@H]1CC[C@H]2[C@@H]3CCC4=CC(=O)CCC4=C3C=C[C@]12C,inactive,inactive,inactive,inactive,inactive,inactive,inactive,inactive,inactive,inactive,inactive,inactive,,inactive,inactive,inactive,inactive,inactive,inactive,inactive
CC1(C)[C@H](C=C(Cl)Cl)[C@H]1C(=O)OCc1c(F)c(F)cc(F)c1F,inactive,inactive,inactive,inactive,inactive,inactive,inactive,inactive,inactive,inactive,inactive,inactive,inactive,inactive,inactive,inactive,inactive,inactive,inactive,inactive
COC(COC(N)=O)C1=C(N2CC2)C(=O)C(C)=C(N2CC2)C1=O (stereo not drawn),7.5 µM (active),inactive,inactive,inactive,inactive,inactive,inactive,inactive,inactive,inactive,inactive,inactive,1.9 µM (active),13.3 µM (active),21.1 µM (active),,29.8 µM (active),,inactive,6.68 µM (active)
O=C(OCCN1CCCCC1)C(O)(c1ccccc1)c1ccccc1,inactive,inactive,inactive,inactive,inactive,inactive,inactive,inactive,inactive,inactive,inactive,inactive,inactive,inactive,inactive,inactive,inactive,inactive,inactive,inactive
CNC1(c2ccccc2Cl)CCCCC1=O (stereo not drawn),inactive,inactive,inactive,inactive,inactive,inactive,inactive,inactive,inactive,inactive,inactive,inactive,inactive,inactive,inactive,inactive,inactive,inactive,inactive,inactive
CN1c2ccccc2C(NCCCCCCC(=O)O)c2ccc(Cl)cc2S1(=O)=O (stereo not drawn),inactive,inactive,inactive,inactive,inactive,inactive,inactive,inactive,inactive,inactive,inactive,inactive,inactive,inactive,inactive,inactive,inactive,inactive,inactive,inactive
Oc1cccc[c]1[Hg][Cl],7.5 µM (active),13.3 µM (active),inactive,inactive,inactive,inactive,inactive,inactive,inactive,inactive,inactive,inactive,5.35 µM (active),7.5 µM (active),3.76 µM (active),5.31 µM (active),inactive,16.8 µM (active),inactive,23.7 µM (active)
